{
  "source": "the supplement of paper PMC10338343",
  "note": "± gives the standard deviation.",
  "data": [
    {"test_system": "MILI (PIWIL2) piRISC loaded with L1MC piRNA (26 nt)", "assay": "pre-steady-state target cleavage rate (min^-1); guide: L1MC piRNA 5'p-UAACUAAAUACUAUGCAAGCUGUAGG; higher = faster piRNA-guided slicing of the target", "conditions": "auxiliary factor: none (no GTSF1)", "how_it_was_run": "(§1)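 A transcribed, DNA-blocked target RNA library (0.1 nM) and 1 nM active affinity-purified piRISC bearing one synthetic guide were incubated in HEPES–potassium acetate buffer at 33 °C for 0–8 or 0–960 min, either with or without 500 nM GTSF1 partner protein. Uncleaved targets were sequenced, normalised to depth and to weakly complementary targets, and pooled over three trials, with k3 capped at 0.0001 min^-1. The pre-steady-state cleavage rate was derived with a burst-and-steady-state fit.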", "values": [
      {"sequence": "UCCUGGAUCAGCUUGCAUAGUAUUUACAAA", "pre-steady-state target cleavage rate": "0.00255 ± 0.0024"},
      {"sequence": "UCCUGGAUCAGCUACCAUAGUAUUUAGUUA", "pre-steady-state target cleavage rate": "0.00343 ± 0.0016"},
      {"sequence": "UCCUGGUUCAGCUUGCAAAGUAUUUAGUUA", "pre-steady-state target cleavage rate": "0.0176 ± 0.0038"},
      {"sequence": "UCCUGUUACAGCUUGCAUAGUAUUUAGUUA", "pre-steady-state target cleavage rate": "0.0102 ± 0.0034"},
      {"sequence": "UCCUGGAUCAGCUUGAAUAGUAUUUAGUUA", "pre-steady-state target cleavage rate": "0.00991 ± 0.0026"},
      {"sequence": "UCCUGGAUGUGCUGCAUAGUAUUUAGUUA", "pre-steady-state target cleavage rate": "0.00895 ± 0.0024"},
      {"sequence": "UCCUGGUACAGCUUCGCAUAGUAUUUAGUUA", "pre-steady-state target cleavage rate": "0.0125 ± 0.0035"},
      {"sequence": "UCCUCCUACAGCUUGGAUAGUAUUAAGUUA", "pre-steady-state target cleavage rate": "0.00275 ± 0.0027"},
      {"sequence": "UCCUCCUACAGCUUGCAUAGUAUUCAGUUA", "pre-steady-state target cleavage rate": "0.00319 ± 0.0024"},
      {"sequence": "UCCUGGUACAGCUUGCAUAGUAUUUAGUA", "pre-steady-state target cleavage rate": "0.00521 ± 0.003"},
      {"sequence": "UCCUGGAUCAUGCUUGCAUAGUAUUUAGUUA", "pre-steady-state target cleavage rate": "0.00983 ± 0.0024"},
      {"sequence": "UCCUGCUACACCUUGCAUAGUAUUUAGUUA", "pre-steady-state target cleavage rate": "0.0087 ± 0.0022"},
      {"sequence": "UCCUGGAACAGCUUGCUUAGUAAUUAGUUA", "pre-steady-state target cleavage rate": "0.00562 ± 0.0024"},
      {"sequence": "UCCUCCUUCAGCUUGGAUAGUAUUUAGUUA", "pre-steady-state target cleavage rate": "0.0086 ± 0.0023"},
      {"sequence": "UCCUGGUACAGGAUGCAUAGUAUUUAGUAA", "pre-steady-state target cleavage rate": "0.00595 ± 0.002"},
      {"sequence": "UCCUGGUACAGCUUGCAUAGUUAUUAGUUA", "pre-steady-state target cleavage rate": "0.00509 ± 0.0027"},
      {"sequence": "UCCUGGAACAGUUUGCAUAGUAUUUAGUUA", "pre-steady-state target cleavage rate": "0.00997 ± 0.0019"},
      {"sequence": "UCCUGGAUGUGCGUGCAUAGUAUUUAGUUA", "pre-steady-state target cleavage rate": "0.0107 ± 0.0032"},
      {"sequence": "UCCUGGAUGUGAUUGCAUAGUAUUUAGUUA", "pre-steady-state target cleavage rate": "0.00851 ± 0.0026"},
      {"sequence": "UCCUGCUUCAGCUUGCAUUGUAUUUAGUUA", "pre-steady-state target cleavage rate": "0.0103 ± 0.0023"},
      {"sequence": "UCCUGGAUGAGCUUGCAUUGUAUUUAGUUA", "pre-steady-state target cleavage rate": "0.00846 ± 0.0023"},
      {"sequence": "UCCUGGAACAGCUUGCAAAGUAUAUAGUUA", "pre-steady-state target cleavage rate": "0.00404 ± 0.0021"},
      {"sequence": "UCCUCGUACAGCUUGCAAAGUAUUUAGUUA", "pre-steady-state target cleavage rate": "0.00953 ± 0.0024"},
      {"sequence": "UCCUGCUACAGCUUGCAAAGUAUUAAGUUA", "pre-steady-state target cleavage rate": "0.00367 ± 0.0025"},
      {"sequence": "UCCUGGAACAGCUUGCAUAGUAUAUUAGUUA", "pre-steady-state target cleavage rate": "0.00778 ± 0.0024"},
      {"sequence": "UCCUGGUAGAGCUUGGAUAGUAUUUAGUUA", "pre-steady-state target cleavage rate": "0.00624 ± 0.0029"},
      {"sequence": "UCCUGGAUCAGCUUGCUUACUAUUUAGUUA", "pre-steady-state target cleavage rate": "0.00436 ± 0.0022"},
      {"sequence": "UCCUGGUUCAGCUUGCAUAGUAAUUAGUUA", "pre-steady-state target cleavage rate": "0.00723 ± 0.0031"},
      {"sequence": "UCCUGGAUGUGCUUGCAUAGUCUUUAGUUA", "pre-steady-state target cleavage rate": "0.00463 ± 0.0025"},
      {"sequence": "UCCUCCUACAGCUUGCAUUGUAUUUUGUUA", "pre-steady-state target cleavage rate": "0.00327 ± 0.0022"},
      {"sequence": "UCCUGGAUCAGGAUGCAUAGUAUUUAGUUA", "pre-steady-state target cleavage rate": "0.00724 ± 0.0018"},
      {"sequence": "UCCUGGAACAGCUUGCAUAGUCUUUAGUUA", "pre-steady-state target cleavage rate": "0.00483 ± 0.0022"},
      {"sequence": "UCCUCCUACAGCUUAGCAUAGUAUUUAGUUA", "pre-steady-state target cleavage rate": "0.0112 ± 0.0024"},
      {"sequence": "UCCUGGUACAGCUAGCAUAGUAUUUAGUAA", "pre-steady-state target cleavage rate": "0.00371 ± 0.0023"},
      {"sequence": "UCCUGGAUGAGCUUGCAUAGUAUUGAGUUA", "pre-steady-state target cleavage rate": "0.00369 ± 0.0027"},
      {"sequence": "UCCUGGAUGUCCGUGCAUAGUAUUUAGUUA", "pre-steady-state target cleavage rate": "0.00675 ± 0.0027"},
      {"sequence": "UCCUGGAUGUGCUUGCAUAGUACUUAGUUA", "pre-steady-state target cleavage rate": "0.00413 ± 0.0024"},
      {"sequence": "UCCUCCUACAGCUUCGAUAGUAUUUAGUUA", "pre-steady-state target cleavage rate": "0.00534 ± 0.0022"},
      {"sequence": "UCCUGCUACAGCUUAGCAUAGUAUUUAGUUA", "pre-steady-state target cleavage rate": "0.0072 ± 0.0026"},
      {"sequence": "UCCUCCUACACGUUGCAUAGUAUUUAGUAA", "pre-steady-state target cleavage rate": "0.00299 ± 0.0029"}
    ]},
    {"test_system": "EfPiwi piRISC loaded with L1MC piRNA (26 nt)", "assay": "pre-steady-state target cleavage rate (min^-1); auxiliary factor: 500 nM Ephydatia muelleri Gtsf1; guide: L1MC piRNA 5'p-UAACUAAAUACUAUGCAAGCUGUAGG; MIWI and MILI are mouse PIWI proteins and EfPiwi is from a freshwater sponge; tags in brackets are library labels; higher = faster piRNA-guided slicing of the target", "conditions": "not given", "how_it_was_run": "as §1", "values": [
      {"sequence": "UCCUGGAUCAGCUUGCAUAGUAUUUACAAA", "pre-steady-state target cleavage rate": "0.00404 ± 0.002"},
      {"sequence": "UCCUGGAUCAGCUACCAUAGUAUUUAGUUA", "pre-steady-state target cleavage rate": "0.00516 ± 0.0032"},
      {"sequence": "UCCUGGUUCAGCUUGCAAAGUAUUUAGUUA", "pre-steady-state target cleavage rate": "0.0681 ± 0.019"},
      {"sequence": "UCCUGUUACAGCUUGCAUAGUAUUUAGUUA", "pre-steady-state target cleavage rate": "0.231 ± 0.07"},
      {"sequence": "UCCUGGAUCAGCUUGAAUAGUAUUUAGUUA", "pre-steady-state target cleavage rate": "0.0605 ± 0.015"},
      {"sequence": "UCCUGGAUGUGCUGCAUAGUAUUUAGUUA", "pre-steady-state target cleavage rate": "0.00571 ± 0.0034"},
      {"sequence": "UCCUGGUACAGCUUCGCAUAGUAUUUAGUUA", "pre-steady-state target cleavage rate": "0.038 ± 0.0086"},
      {"sequence": "UCCUCCUACAGCUUGGAUAGUAUUAAGUUA", "pre-steady-state target cleavage rate": "0.00905 ± 0.0043"},
      {"sequence": "UCCUCCUACAGCUUGCAUAGUAUUCAGUUA", "pre-steady-state target cleavage rate": "0.0063 ± 0.0029"},
      {"sequence": "UCCUGGUACAGCUUGCAUAGUAUUUAGUA", "pre-steady-state target cleavage rate": "0.00657 ± 0.0033"},
      {"sequence": "UCCUGGAUCAUGCUUGCAUAGUAUUUAGUUA", "pre-steady-state target cleavage rate": "0.0911 ± 0.025"},
      {"sequence": "UCCUGCUACACCUUGCAUAGUAUUUAGUUA", "pre-steady-state target cleavage rate": "0.0124 ± 0.0048"},
      {"sequence": "UCCUGGAACAGCUUGCUUAGUAAUUAGUUA", "pre-steady-state target cleavage rate": "0.00639 ± 0.0027"},
      {"sequence": "UCCUCCUUCAGCUUGGAUAGUAUUUAGUUA", "pre-steady-state target cleavage rate": "0.0562 ± 0.013"},
      {"sequence": "UCCUGGUACAGGAUGCAUAGUAUUUAGUAA", "pre-steady-state target cleavage rate": "0.00412 ± 0.002"},
      {"sequence": "UCCUGGUACAGCUUGCAUAGUUAUUAGUUA", "pre-steady-state target cleavage rate": "0.00325 ± 0.0025"},
      {"sequence": "UCCUGGAACAGUUUGCAUAGUAUUUAGUUA", "pre-steady-state target cleavage rate": "0.0565 ± 0.013"},
      {"sequence": "UCCUGGAUGUGCGUGCAUAGUAUUUAGUUA", "pre-steady-state target cleavage rate": "0.00405 ± 0.0027"},
      {"sequence": "UCCUGGAUGUGAUUGCAUAGUAUUUAGUUA", "pre-steady-state target cleavage rate": "0.00623 ± 0.0031"},
      {"sequence": "UCCUGCUUCAGCUUGCAUUGUAUUUAGUUA", "pre-steady-state target cleavage rate": "0.0233 ± 0.0065"},
      {"sequence": "UCCUGGAUGAGCUUGCAUUGUAUUUAGUUA", "pre-steady-state target cleavage rate": "0.00376 ± 0.0029"},
      {"sequence": "UCCUGGAACAGCUUGCAAAGUAUAUAGUUA", "pre-steady-state target cleavage rate": "0.00745 ± 0.0042"},
      {"sequence": "UCCUCGUACAGCUUGCAAAGUAUUUAGUUA", "pre-steady-state target cleavage rate": "0.143 ± 0.032"},
      {"sequence": "UCCUGCUACAGCUUGCAAAGUAUUAAGUUA", "pre-steady-state target cleavage rate": "0.00445 ± 0.0021"},
      {"sequence": "UCCUGGAACAGCUUGCAUAGUAUAUUAGUUA", "pre-steady-state target cleavage rate": "0.0104 ± 0.0043"},
      {"sequence": "UCCUGGUAGAGCUUGGAUAGUAUUUAGUUA", "pre-steady-state target cleavage rate": "0.004 ± 0.0023"},
      {"sequence": "UCCUGGAUCAGCUUGCUUACUAUUUAGUUA", "pre-steady-state target cleavage rate": "0.0032 ± 0.0024"},
      {"sequence": "UCCUGGUUCAGCUUGCAUAGUAAUUAGUUA", "pre-steady-state target cleavage rate": "0.0107 ± 0.0037"},
      {"sequence": "UCCUGGAUGUGCUUGCAUAGUCUUUAGUUA", "pre-steady-state target cleavage rate": "0.00922 ± 0.0036"},
      {"sequence": "UCCUCCUACAGCUUGCAUUGUAUUUUGUUA", "pre-steady-state target cleavage rate": "0.00442 ± 0.0027"},
      {"sequence": "UCCUGGAUCAGGAUGCAUAGUAUUUAGUUA", "pre-steady-state target cleavage rate": "0.0121 ± 0.0027"},
      {"sequence": "UCCUGGAACAGCUUGCAUAGUCUUUAGUUA", "pre-steady-state target cleavage rate": "0.00979 ± 0.0029"},
      {"sequence": "UCCUCCUACAGCUUAGCAUAGUAUUUAGUUA", "pre-steady-state target cleavage rate": "0.0919 ± 0.025"},
      {"sequence": "UCCUGGUACAGCUAGCAUAGUAUUUAGUAA", "pre-steady-state target cleavage rate": "0.00365 ± 0.0021"},
      {"sequence": "UCCUGGAUGAGCUUGCAUAGUAUUGAGUUA", "pre-steady-state target cleavage rate": "0.00461 ± 0.0019"},
      {"sequence": "UCCUGGAUGUCCGUGCAUAGUAUUUAGUUA", "pre-steady-state target cleavage rate": "0.00483 ± 0.0024"},
      {"sequence": "UCCUGGAUGUGCUUGCAUAGUACUUAGUUA", "pre-steady-state target cleavage rate": "0.00522 ± 0.0031"},
      {"sequence": "UCCUCCUACAGCUUCGAUAGUAUUUAGUUA", "pre-steady-state target cleavage rate": "0.0137 ± 0.0042"},
      {"sequence": "UCCUGCUACAGCUUAGCAUAGUAUUUAGUUA", "pre-steady-state target cleavage rate": "0.0477 ± 0.015"},
      {"sequence": "UCCUCCUACACGUUGCAUAGUAUUUAGUAA", "pre-steady-state target cleavage rate": "0.00566 ± 0.0027"}
    ]}
  ]
}
